Screens: PubChem, Johns Hopkins Ion Channel Center
KCNQ2 pot: potentiators of rat KCNQ2 potassium channel. 310,000 compounds, 0.54% hits. Potassium voltage-gated channel subfamily KQT member 2 (Rattus norvegicus), O88943. CHO-K1 KCNQ2, FluxOR thallium flux fluorescence; hits give high values. B-score at 10 µM. AID 2239, 2010;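 active = fluorescence ratio B-score at least 3 SD of library B-scores, with initial fluorescence B-score within 3 of them, cut at about 5.3 in these data; same plate scores as AID 2156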;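 note: B-score of peak minus minimum over baseline fluorescence ratio after K+ and Tl+ stimulus; positive B-score means potentiation of KCNQ2 with more thallium influx and brighter signal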
KCNQ2 block: rat KCNQ2 potassium channel inhibitors, primary screen, cell-based, CHO-K1, FluxOR thallium flux, B-score. 20 min; hits give low values. B-score at 10 µM. 310,000 compounds, 1.1% hits;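 active = fluorescence ratio B-score at most minus 3 library SDs, with starting brightness B-score within 2 library SDs, cut at about -5.5 in these data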
Numbers without * were called inactive. Most compounds without a hit are left out; they make up all but 1.6% or so of the library.

Screening COc1ccc(-c2nc(CN(CC3CCC(=O)N3)C(C)C)c(C)o2)c(C)c1C (stereo not given) returned KCNQ2 pot -6.69 and KCNQ2 block -6.69*.
`CCOC(=O)N1CCC(NC(=O)CC2C(=O)NCCN2Cc2cccc(F)c2F)CC1` (stereo not given) gave KCNQ2 block inactive.
`O=C(NCC(c1cccs1)N1CCc2ccccc21)c1ccccc1` (stereo not given) gave KCNQ2 block inactive.
`COc1ccc(NC(=O)CSc2nnc(-c3ccoc3C)n2CCc2ccccc2)cc1` gave KCNQ2 block inactive.
Screening COCCNC(=O)c1cccc(OC2CCN(Cc3cccc(SC)c3)CC2)c1 returned KCNQ2 pot 0.87 and KCNQ2 block inactive.
For O=C(Nc1ccc(F)c(F)c1)c1cnc(-c2ccccc2)nc1-c1ccccc1 the results were KCNQ2 pot -5.62 and KCNQ2 block -5.62*.
`COc1ccccc1N1CCN(C(=O)c2oc3ccc(Br)cc3c2C)CC1` gave KCNQ2 block inactive.
`CN(CC(=O)Nc1ccccc1C(F)(F)F)C(=O)C1CCN(C(=O)c2ccc(Cl)cc2)CC1` gave KCNQ2 pot 0.16 and KCNQ2 block inactive.
`CC(NC(=O)Nc1ccc(F)cc1F)c1ccc2c(c1)OCO2` (stereo not given) gave KCNQ2 pot 2.1 and KCNQ2 block inactive.
`Cc1ccc(N=Cc2cc(Cl)cc(Cl)c2O)nc1` gave KCNQ2 pot 12.4* and KCNQ2 block inactive.
`COc1ccc(C)cc1NC(=O)C(Sc1nncn1C)c1ccccc1` (stereo not given) gave KCNQ2 block inactive.
`COc1cccc2sc3ccc(C#CC4(O)CCCCC4)cc3c(=O)c12` gave KCNQ2 pot -6.7 and KCNQ2 block -6.7*.
`Oc1oc(-c2ccccc2)nc1/C=N/c1nccs1` gave KCNQ2 pot 1.77 and KCNQ2 block inactive.
Screening C[C@]1(C(=O)NCc2cc(F)cc(C(F)(F)F)c2)C=C[C@@H](Cc2ccccc2)N1C(=O)c1ccccc1 returned KCNQ2 pot -7.17 and KCNQ2 block -7.17*.
`O=C(CNC(=O)c1nc[nH]c1C(=O)N1CCc2ccccc2C1)OCc1ccccc1` gave KCNQ2 pot -5.57 and KCNQ2 block -5.57*.
Cc1nn(C(C)C(=O)NCCCN2CCCCCC2)c(=O)c2c1sc1ccccc12 (stereo not given) was read as KCNQ2 block inactive.
Screening O=C(NC(=S)Nc1cccc2cc(O)ccc12)c1ccccc1Br returned KCNQ2 block inactive.
`Cc1noc(C)c1COc1cccc(C(=O)NCCc2c[nH]c3ccccc23)c1` gave KCNQ2 pot 0.11 and KCNQ2 block inactive.
CC(C)CNC(=O)c1ccc2c(c1)C(=O)N(Cc1ccco1)C2=O was read as KCNQ2 pot 0.06 and KCNQ2 block inactive.
`O=C1CC(c2cccc(Br)c2)C2=C(COC2=O)N1` (stereo not given) gave KCNQ2 pot 0.72 and KCNQ2 block inactive.
For Nc1nc2c(Cl)ccc(Cl)c2s1 the results were KCNQ2 pot 6.02* and KCNQ2 block inactive.
COc1ccc(OCC(O)CNC(C)c2ccccc2)cc1 (stereo not given) was read as KCNQ2 pot 0.41 and KCNQ2 block inactive.
Screening COc1cccc(/C=N/NC(=O)c2c(-c3ccccc3)noc2C)c1OC returned KCNQ2 pot -7.32 and KCNQ2 block -7.32*.
Screening CC1(c2ccc3ccccc3c2)NC(=O)N(CC(=O)Nc2cccc(S(=O)(=O)N3CCOCC3)c2)C1=O (stereo not given) returned KCNQ2 pot 0.01 and KCNQ2 block inactive.
Screening COCc1cc(Sc2ccc(Cl)cc2)nc(-c2ccccc2)n1 returned KCNQ2 pot -5.88 and KCNQ2 block -5.88*.
Screening Cc1cccc(NC(=O)CSCC(=O)Nc2ccccc2C(=O)NC2CC2)c1 returned KCNQ2 block inactive.
O=C(Cc1nc2ccccc2[nH]1)c1ccc(Br)cc1 was read as KCNQ2 block inactive.
Screening O=C(Cc1c(F)cccc1Cl)Nc1nccs1 returned KCNQ2 pot 0.39 and KCNQ2 block inactive.
`Cn1nc(NC(=O)CC(C)(C)CC(=O)O)c2ccccc21` gave KCNQ2 pot 0.17 and KCNQ2 block inactive.
O=C(OC(C(=O)Nc1ccc(Cl)cc1C(F)(F)F)c1ccccc1)C1=COCCO1 (stereo not given) was read as KCNQ2 block inactive.
For CC(C)C1OC2c3cccc4cccc(c34)C2N1c1ccccc1 (stereo not given) the results were KCNQ2 pot -5.73 and KCNQ2 block -5.73*.
For CCc1nnc(NC(=O)C(CC)CC)s1 the results were KCNQ2 pot 0.38 and KCNQ2 block inactive.
`COc1cccc(NC(=O)n2nc(N)cc2-c2ccc(Cl)cc2)c1` gave KCNQ2 pot -5.71 and KCNQ2 block -5.71*.
`O=C(/C=C/c1ccccc1)OCc1cnc(Cl)s1` gave KCNQ2 block inactive.
COc1ccc2ccccc2c1C1CC(=O)N2CN(C)CSC2=C1C#N (stereo not given) was read as KCNQ2 pot -6.9 and KCNQ2 block -6.9*.
Screening NS(=O)(=O)c1ccc(O)c(NC(=O)c2ccc([N+](=O)[O-])cc2)c1 returned KCNQ2 pot 0.78 and KCNQ2 block inactive.
Screening O=C(Nc1ccc2c(c1)OCO2)C1CC(c2cccc(Br)c2)=NO1 (stereo not given) returned KCNQ2 block inactive.
CCn1c(-c2cc(-c3ccccc3OC)nc3ccccc23)n[nH]c1=S was read as KCNQ2 pot -7.18 and KCNQ2 block -7.18*.
COc1cccc2c1OC1(C)CC2NC(=O)N1c1cccc(C(=O)Nc2ccc3c(c2)OCCO3)c1 (stereo not given) was read as KCNQ2 pot -6.72 and KCNQ2 block -6.72*.
`CC(=O)c1c(C)[nH]c(C(=O)Nc2nc(-c3ccc(-c4ccccc4)cc3)cs2)c1C` gave KCNQ2 pot -7.64 and KCNQ2 block -7.64*.
For Cc1csc(=O)n1CC(=O)OCC(=O)c1ccc(Br)cc1 the results were KCNQ2 pot 0.04 and KCNQ2 block inactive.
Screening O=[N+]([O-])c1ccc(S(=O)(=O)Nc2nnc(C3CCCCC3)s2)cc1 returned KCNQ2 pot 0.85 and KCNQ2 block inactive.
For CN(c1ccc(Br)cc1)S(=O)(=O)c1ccc2[nH]cc(C(=O)NCCN3CCOCC3)c(=O)c2c1 the results were KCNQ2 block inactive.
CCN(CC)CCNc1ncnc2c1[nH]c1ccc(OC)cc12 was read as KCNQ2 pot 1.69 and KCNQ2 block inactive.
Screening COc1ccc(CNCCC(c2ccccc2)c2ccc(OC(C)C)cc2)cc1OC (stereo not given) returned KCNQ2 block inactive.
CCCn1c(SCC(=O)NC2CC2)nnc1-c1ccccn1 was read as KCNQ2 block inactive.
Screening CC(C)c1ccccc1OCC(=O)N(C)CC(=O)Nc1ccc(F)cc1 returned KCNQ2 block inactive.
`CCOc1ccccc1NC(=O)c1cc(-c2cc(OC)c(OC)c(OC)c2)nc2ccccc12` gave KCNQ2 pot -6.11 and KCNQ2 block -6.11*.
COc1ccc(NC(=S)N2CCC(C(O)(c3ccccc3)c3ccccc3)CC2)cc1 was read as KCNQ2 pot 6.65* and KCNQ2 block inactive.
For C=CCN1C(=O)c2ccc(C(=O)N3CCN(S(=O)(=O)c4ccc(C(C)C)cc4)CC3)cc2C1=O the results were KCNQ2 pot 0.14 and KCNQ2 block inactive.
CC1(C)OC2OC(C(=O)N/N=C/c3ccccc3F)C3OC(C)(C)OC3C2O1 (stereo not given) was read as KCNQ2 pot 1.12 and KCNQ2 block inactive.
